# Data published in PubChem BioAssay (NCI).
# Compounds without any hit were thinned out: in the full panel of roughly 79,000, 15% have a hit. Values without a mark were called inactive. Cut-off read from the data, not from the text of the source: active = growth inhibition above about 70%; inactive = the rest.
# Experiment: NCI Yeast Anticancer Drug Screen. Data for the mec2-1 strain (AID 157)
# Details: S. cerevisiae mec2-1 strain, at 50.0 µM, stronger effect = higher value
# Method in brief: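 Compounds were applied to mec2-1 yeast cells. Their growth was then compared with that of vehicle-treated cultures to give growth inhibition.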
row,Structure (SMILES),growth inhibition [%]
1,CC(C)c1cccc(C(C)C)c1NC(=O)C(=O)C1SC(=S)NC1=O (stereo not given),-13.1
2,NC(=O)/C=C/c1ccc([N+](=O)[O-])cc1,-6.85
3,CN(C)CCCn1c(=O)nc2n(-c3ccccc3)c3ccccc3nc-2c1=O,4.5
4,Cc1ccc(C2OC(=O)C(=O)C2=O)cc1 (stereo not given),-21.4
5,ClC1=C(Cl)C2(Cl)C3C(CC4C3C3(Cl)C(Cl)=C(Cl)C4(Cl)C3(Cl)Cl)C1(Cl)C2(Cl)Cl (stereo not given),-7.4
6,COc1ccc(C(=O)c2ccccc2)c(N)c1,13.1
7,Cc1ccc(NC(=S)NC(=O)c2ccccc2)cc1,4.95
8,c1ccc2c3c([nH]c2c1)C1(CCCCC1)c1c([nH]c2ccccc12)C31CCCCC1,2.2
9,Brc1cccc(CCOCc2ccccc2)c1,-11.6
10,CCN(CC)C(=O)C1C(C=C(C)C)C1(C)C (stereo not given),20.4
11,CCCC(C)(CC)C(=O)O (stereo not given),-14.8
12,CC(C)(C)c1ccc(C(=O)NCSCC(NC(=O)CCC(N)C(=O)O)C(=O)NCC(=O)O)cc1 (stereo not given),1
13,COC(=O)CCBr,8.15
14,Cc1ccc(N2CCN(CCC(=O)O)CC2)cc1,8.8
15,Cc1sc2nc3n(c(=O)c2c1C)N=C(c1ccccc1)CS3,-11.8
16,CC1=CC(=O)N2[C@H](OC[C@@H]2C(C)C)O1,-2.35
17,CC(/C=C/C(=O)c1sc(C(N)=S)nc1C)=C\c1ccccc1,-13.1
18,CN(C)CCNC(=O)C(C)(C)Oc1ccc(C(=O)c2ccc(Cl)cc2)cc1Cl,6.1
19,C=CC(=N)N,2.4
20,Cc1ccc(S(=O)(=O)N/N=C/c2ccccc2)cc1,-0.5

row,Structure (SMILES),growth inhibition [%]
1,COC(=O)C(/C(=N/NC(N)=O)C(=O)Nc1c(C)cccc1C(C)(C)C)c1nc2ccc(Cl)cc2[nH]c1=O (stereo not given),-15.7
2,[Cl][Pt+2][Cl].[NH-]C(CO)C([NH-])CO (stereo not given),-47.9
3,N#CC(c1ccccc1)[N+](=O)[O-] (stereo not given),-5.05
4,CN=NNc1ccccc1,6.75
5,Nc1ccc(C(C(=O)O)c2ccccc2)cc1Cl (stereo not given),-9
6,O=c1cc(Cl)ncn1C1OC(CO)C(O)C1O (stereo not given),-21.1
7,O=S(=O)(c1ccccc1)c1ccc(O)cc1,-23.8
8,COC(=O)Cc1ccc2c(c1)Sc1ccc(CC(=O)OC)cc1N2C,-43.8
9,CCC(C)CN1C(=O)NC(C)(Cc2ccccc2)C1=O (stereo not given),1.25
10,CC(=O)CC(=O)NCCCc1ccccc1,-33.4
11,COC(=O)C1(C)CCCC2(C)C3CC4OC4(C(C)C)CC3(O)CCC12 (stereo not given),6.85
12,COC(=O)c1c([N+](=O)[O-])ncn1C1CC(OC(C)=O)C(COC(C)=O)O1 (stereo not given),-4.9
13,COC(=O)c1c(O)ccc(O)c1C(=O)OC,-18.4
14,COc1ccc(/C(=N/NS(=O)(=O)c2ccc([N+](=O)[O-])cc2)C2COC(=O)C2)cc1OC (stereo not given),-9
15,COc1cc(/C=N/NC(=O)Cc2cccc3ccccc23)ccc1O,9.5
16,Nc1nc(-c2ccncc2)cc(-c2cc(-c3ccncc3)nc(N)n2)n1,-0.25
17,O=[N+]([O-])c1cccc(NC(c2ccccc2)S(=O)(=O)O)c1 (stereo not given),-18.6
18,O=[N+]([O-])C(C(Cl)=C(Cl)Cl)=C(N1CCCCC1)N1CCCCC1,-19.5
19,CC1(C)OCC2(CO1)CSCCCSCC1(COC(C)(C)OC1)CSCCCSC2,-12.9
20,C=C1CCC2[C@](C)(CCC[C@]2(C)C(=O)O)[C@@H]1CCc1ccoc1 (stereo not given in full),59.9
